The campaign covered roughly 400,000 compounds. About 13,000 (3.2%) were called active. Not shown: some 18% with an inconclusive outcome. Calls follow the shape of the dose curve; as a rule, active = well fitted cell-killing curve with a large enough effect; inconclusive = small, poorly fitted or top-dose-only effect, or effect the other way; inactive = flat fitted curve, though single readings scatter. The entries come from a sample that favours actives as a whole. Where a call stands in place of a potency, no number is given.
Potency is read from the fitted curve at half-maximal effect.

The test can be described thus: qHTS assay for MDR1-selective chemotherapeutics: Primary screen using the drug-selected MDR subline cells KB-V1. Also: nearly all actives have a fitted effect of over 60% in size. The conditions noted are these: KB-V1 MDR cells viability, CellTiter-Glo, 72 h; series mostly up to 46.1 µM. In short, it runs like this:
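Following 72 h at 37 degrees C with compound, KB-V1 cell viability was read by CellTiter-Glo luminescence, medium being phenol-red-free DMEM plus 10% FBS; concentration-response parameters came from normalized, curve-fitted qHTS data.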
(In general: Quantitative high-throughput screening tests each substance at several concentrations.)
In the case of `S=c1[nH]c(-c2cccs2)cn1-c1ccccc1`, the Potency entry is “inactive”.
For `Cc1ccc(Oc2c(C(F)(F)F)oc3c(CN4CCCCC4)c(O)ccc3c2=O)cc1` the value was “inactive”; for `CC(C)C[C@H]1CN([C@@H](Cc2ccccc2)CN2CCC[C@@H]2CN2C(=O)C(=O)NC[C@@H]2Cc2ccc(O)cc2)C(=O)C(=O)N1CCc1ccccc1`, “inactive”.
As for `Cc1cccc(NC(=O)CN2CCCN(S(=O)(=O)c3ccc(Br)s3)CC2)c1`, the Potency entry was “inactive”.
For `CN(C)c1ccc(NC(=O)CSc2nc(-c3ccco3)cc(C(F)(F)F)n2)cc1` the value was “inactive”; for `CCCCCCN1CCN(C2CN(Cc3cn(Cc4ccc(F)cc4)nn3)S(=O)(=O)C2)CC1` (stereo not drawn), “inactive”.
Turning to `Cc1nn(-c2ccccc2)c(Cl)c1C(=O)Nc1ccccc1`, the Potency result was “inactive”.
Under `S=C(NN=Cc1ccccn1)Nc1ccccn1` stands “inactive”.
`CC(C)(C)c1ccc(C(=O)NNC(=O)Cc2ccccc2)cc1`: the Potency result is “inactive”.
Under `O=C(NNC(=O)c1ccccc1O)c1ccccc1O` stands 0.517 µM (active); under `O=C(NC1CCCC1)C1CCN(C(=O)Nc2cccc(Cl)c2)CC1`, “inactive”; under `CC(=O)NCCC(=O)Nc1nc(-c2ccc3c(c2)OCCO3)cs1`, “inactive”.
Under `CCOC(=O)C1CCN(Cc2nnc(-c3cccc(Br)c3)o2)CC1` stands “inactive”.
As for `O=C(Cn1c(-c2ccc(Cl)cc2)noc1=O)N1CCN(c2ccccc2F)CC1`, the Potency is 9.2 µM (active).
Under `NC(=O)Cc1nc2scc(-c3ccc(Cl)cc3)c2c(=O)[nH]1` stands “inactive”; under `COc1ccc(OC)c(Cc2nnc(CCC(=O)NC3CCCC3)o2)c1`, “inactive”; under `COc1ccccc1CNC(=O)c1ccccc1NC(=O)c1nsc2ccccc12`, “inactive”.
Consider `C=CCn1c(SCC(=O)NCc2ccccc2)nnc1-c1cc(Br)ccc1O`, for which the Potency is 11.6 µM (active).
With `O=C(OCc1cn([C@H]2C[C@H](c3ccccc3)N(C(=O)c3cccs3)C[C@@H]2O)nn1)c1ccccc1`, the Potency entry was “inactive”.
For the molecule `CCc1nc2ccc(C(=O)N(C)CCN(C)C)cn2c1N(CC)CCOC`, the Potency entry is “inactive”.
In the case of `COc1ccc(NC(=O)c2sc(=O)n(Cc3ccc(S(=O)(=O)N(C)C)cc3)c2C)cc1`, the Potency is 9.2 µM (active).
Under `O=C(OC1CC2CC1[C@H]1CCCCN1C2=O)N1CCOCC1` (stereo partly drawn) stands “inactive”.
Turning to `CCN(CC)C(=O)CSc1nc2ccccc2o1`, the Potency entry was “inactive”.
For the molecule `COc1ccc(NC(=O)CCC(=O)N2CCN(S(=O)(=O)c3ccc(C)cc3)CC2)c(OC)c1`, the Potency result is “inactive”.
With `CN(C)c1nc(N)nc(CSc2nnnn2-c2cccc3ccccc23)n1`, the Potency is 6.51 µM (active).
Regarding `CCCCc1nc2ccc(F)cc2cc1C`, the Potency result is “inactive”.
For `C[C@H](CO)N1C[C@H](C)[C@@H](CN(C)S(=O)(=O)c2ccc(Oc3ccccc3)cc2)OCc2cn(nn2)CCCC1=O` the value was “inactive”; for `Cc1ccc(C(=O)Nc2nc(-c3ccccc3)ns2)cc1`, “inactive”.

The values are drawn from PubChem BioAssay AID1347076 (National Center for Advancing Translational Sciences (NCATS), 2019).
